A selection: hits, their analogues and other compounds. The true share with any hit is near 2.7%.
ATG4B inhibitor = inhibitors of human ATG4B cysteine protease; Q9Y4P1; ATG4B cleavage of LC3-PLA2, NBD-HPC fluorescence, 1 h; inhibition, % at 8.33 µM; 340,000 compounds, 0.51% hits; AID 504462; in the data active means inhibition above about 40%
Target sequence (Q9Y4P1 whole entry, looked up): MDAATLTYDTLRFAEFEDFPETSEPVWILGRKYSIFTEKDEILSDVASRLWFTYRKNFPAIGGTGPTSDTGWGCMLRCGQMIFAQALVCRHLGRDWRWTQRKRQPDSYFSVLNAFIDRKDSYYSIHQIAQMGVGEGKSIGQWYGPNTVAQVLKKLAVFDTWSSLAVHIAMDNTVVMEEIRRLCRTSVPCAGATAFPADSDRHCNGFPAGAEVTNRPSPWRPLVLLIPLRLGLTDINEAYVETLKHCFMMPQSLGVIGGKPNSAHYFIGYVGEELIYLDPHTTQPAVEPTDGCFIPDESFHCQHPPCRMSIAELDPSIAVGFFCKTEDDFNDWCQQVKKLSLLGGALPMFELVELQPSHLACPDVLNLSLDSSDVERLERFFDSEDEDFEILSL
CFTR F508del cor = CFTR F508del correction in bronchial cells. activity (quench increase), % at 7.58 µM. CFBE cells, YFP halide quenching; stimulated with forskolin plus potentiator P3; % fluorescence drop versus neutral controls. 350,000 compounds, 0.36% hits;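 active means mean added fluorescence quench of at least 8% versus neutral control, with both replicates also reaching 8%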;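 further: cells transiently co-express mutant CFTR-F508del with the halide-sensitive YFP; corrector assay measuring rescue of mutant channel to the surface after 24 h compound exposure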
MPTP inh = blocks calcium-induced mitochondrial swelling; 360,000 compounds, 1.4% hits; isolated mouse mitochondria, Ca2+ swelling absorbance, 30 min; inhibition, % at 10 µM;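 active means inhibition of 50% or more, scaled per plate between neutral and stimulator controls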;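 further: 0% = DMSO wells given calcium and 100% = 1 mM EGTA wells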
NRP1-CendR mod = alters CendR peptide binding to human NRP-1 | O14786 | FAM-RPARPAR peptide binding to NRP-1, fluorescence polarization | inhibition, % at 25 µM | 360,000 compounds, 0.85% hits | AID 602438;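 active means inhibition or corrected inhibition above about 18%, plus a signal ratio from 0.5 to 1.5, limit read from the data, passing the limit was not always enough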
SKN-1 block = inhibitors of C. elegans SKN-1. inhibition, % at 21.8 µM. 360,000 compounds, 0.49% hits. C. elegans VP596 Pgst-4::GFP/RFP ratio, acrylamide-induced, 24 h;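 active means interference check ratio from 0.5 to 1.5 plus GFP to RFP signal ratio inhibition reaching or exceeding a fixed threshold, cut at about 30% in these data, passing the limit was not always enough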
Numbers without * were called inactive; nt = no result given.

SMILES | ATG4B inhibitor | CFTR F508del cor | MPTP inh | NRP1-CendR mod | SKN-1 block
O=C(CN1C(=O)NC2(CCCCC2)C1=O)Nc1ccc(F)cc1 | -2 | 5 | -4 | -6 | 0
COCCNC(=O)c1cc(-c2ccc(-c3ccccc3)cc2)nc2ccccc12 | 2 | 9.9* | 0 | -10 | -3
O=C(NCc1cccnc1)c1cc(C2CCCCN2C(=O)CCCc2ccccc2)on1 (stereo not drawn) | nt | 12* | 0 | 14 | 5
CCCCn1c(N)c(N(CCOC)C(=O)COC(=O)/C=C/c2ccc(Br)cc2)c(=O)[nH]c1=O | 2 | 0 | 0 | 23* | -5
COCc1cc(=O)[nH]c(/N=C(\N)Nc2ccc(C)cc2C)n1 | 5 | -3 | -2 | 27* | -7
CCOC(=O)C(=CNc1ccc(N2CCCCC2)c(S(=O)(=O)Nc2ccccc2OC)c1)C(=O)OCC | -7 | -1 | -3 | 36* | 7
Cc1nn(-c2ccccc2)nc1CNC(=O)C1CCC1 | 7 | -1 | -1 | 25* | 6
CC(C(=O)NCC1CCCO1)N1C(=O)C2C3CC(C(Br)C3Br)C2C1=O (stereo not drawn) | -6 | 2 | 2 | 19* | 1
Oc1ccc(Cl)cc1C=NCCc1ccccc1 | 43* | nt | 8 | 3 | 6
c1ccc2nc(-c3ccc(-n4ccnc4)cc3)ccc2c1 | -10 | -2 | -1 | -142 | 66*
C[C@H](CO)N1C[C@H](C)[C@H](CN(C)S(C)(=O)=O)Oc2cc(Br)ccc2S1(=O)=O | nt | -1 | nt | nt | nt
COC(=O)CCCC1=CC2=CC(=O)C(C)(OC(=O)c3cccs3)C(=O)C2=CN1Cc1ccccc1 (stereo not drawn) | -1 | -2 | -1 | 5 | -3
C[C@H]1CN([C@@H](C)CO)C(=O)c2cc(NS(=O)(=O)c3ccc(Cl)cc3)ccc2O[C@@H]1CN(C)S(=O)(=O)c1cn(C)cn1 | nt | 0 | nt | nt | nt
CCCC(=O)N1CCN(c2ccc(NC(=O)c3cc4ccccc4o3)cc2)CC1 | -8 | nt | -4 | 5 | 48*
COc1ccc(N2C(=NC(=O)C(C)Oc3ccccc3)SC3CS(=O)(=O)CC32)cc1 (stereo not drawn) | -3 | 0 | -1 | 28* | 8
Cc1cccnc1NC(=O)c1ccco1 | -1 | 3 | 0 | 22* | -2
CC(=O)Nc1ccc(NC(=O)c2cc(-c3cc(C)cc(C)c3O)n[nH]2)cc1 | -19 | -1 | 1 | 6 | -1
COc1ccc(-c2ccc3c(c2)[C@H]2[C@H](CCN2C(=O)CN2CCOCC2)[C@@H](CO)N3)cc1 | nt | 0 | nt | nt | nt
NCC[C@@H]1CC[C@@H](NC(=O)C2CC2)[C@H](CO)O1 | nt | 0 | nt | nt | nt
O=C(C[C@@H]1CC[C@@H]2[C@H](COC[C@@H](O)CN2C(=O)Nc2cc(Cl)cc(Cl)c2)O1)NCC1CCCCC1 | nt | 0 | nt | nt | nt
Cc1ccc2ncccc2c1 | 6 | -1 | -1 | -11 | -1
CCOc1ccc(-c2nc(CN(Cc3ccccc3)C[C@@H]3CCC(=O)N3)c(C)o2)cc1 | 6 | 0 | 0 | 0 | -10
NS(=O)(=O)c1ccc(CCNCc2cc(Cl)ccc2OCc2ccccc2)cc1 | -10 | 1 | 16 | -8 | 11
O=C(NCC[C@H]1CC[C@@H](NS(=O)(=O)c2ccccc2)[C@@H](CO)O1)c1ccccc1F | nt | -1 | nt | nt | nt
CC(C)(C)OC(=O)[C@H](CCCCN)NC(=O)c1[nH]cnc1C(=O)N[C@@H](Cc1ccccc1)C(=O)OCc1ccccc1 | -10 | nt | 2 | 28* | -8
SMILES | ATG4B inhibitor | CFTR F508del cor | MPTP inh | NRP1-CendR mod | SKN-1 block
CNC(=S)Nc1ccc(N2CCCC2)c(S(=O)(=O)Nc2ccc(OC)cc2)c1 | -14 | 0 | 0 | 42* | 10
CC(NCCOCCOc1ccccc1)c1ccccc1 (stereo not drawn) | -1 | nt | 0 | 26* | -2
Cc1cc2cc(CNC(=O)c3ccc4c(c3)OCO4)ccc2n1C | 12 | nt | 3 | 20* | 33
O=C(N1CCCCCC1)N1CCN(C(=O)N2CCCCC2)CC1 | 7 | nt | 2 | 28* | 13
COc1cccc(S(=O)(=O)N2CCC3(CC2)CN(C(=O)Nc2cccc(F)c2)[C@@H](CO)c2[nH]c4cc(OC)ccc4c23)c1 | nt | 1 | nt | nt | nt
O=C(Nc1ccc(Cl)cc1Cl)C1=Cc2ccccc2OC1 | 3 | nt | 0 | -7 | 37*
Cc1cccc(N=C/C(C(=O)C(F)(F)F)=C(\O)c2ccco2)c1 | 0 | nt | 1 | 1 | 1
CS(=O)(=O)Nc1ccc2c(c1)[C@H]1C[C@@H](CC(=O)NCc3ccccn3)O[C@@H](CO)[C@H]1O2 | nt | -1 | nt | nt | nt
CCC1OC2(C)OC(=N)C1(C#N)C(C#N)(C#N)C2c1ccccc1 (stereo not drawn) | -7 | 1 | 1 | -15 | 47*
CCC(=O)Nc1ccc2c(c1)C(=O)N(C)[C@H]1CC[C@@H](CC(=O)O)O[C@@H]1CO2 | nt | -2 | nt | nt | nt
CC[C@@]1(O)C(=O)OCc2c1cc1n(c2=O)Cc2cc3c(N)cccc3nc2-1 | -2 | 1 | 1 | 18 | 3
NS(=O)(=O)c1ccc(CCNC(=O)CNC(=O)c2ccc(Br)o2)cc1 | 3 | nt | 0 | 19* | 5
CCOC(=O)C1=C(CSc2nc(CC)c(C)cc2C#N)OC(N)=C(C#N)C1c1ccccc1 (stereo not drawn) | 10 | nt | 1 | -7 | 8
COc1ccc(-c2csc(NC(=S)NC(=O)c3ccco3)n2)cc1Br | -4 | -1 | 4 | 16 | 10
CC(C)(C)OC(=O)N1O[C@H]2CC1[C@@H]1[C@@H]2N=NN1CCc1ccncc1 | -8 | 2 | 2 | 23* | -3
COc1ccc([C@H]2/C=C\CN(S(C)(=O)=O)[C@@H](C)C(=O)N2Cc2ccc(F)cc2)cc1 | -11 | 2 | 0 | 22* | -18
COc1ccc(/C=N/NC(=S)Nc2ccccc2[N+](=O)[O-])cc1O | -20 | 8.8* | 0 | 0 | 4
COc1ccc(NC(=O)Nc2cccc3c2O[C@H](CN(C)C)[C@H](C)CN([C@@H](C)CO)C3=O)cc1 | nt | 1 | nt | nt | nt
CC(=O)N1N=C(c2c(-c3ccccc3)c3cc(C)ccc3[nH]c2=O)CC1c1ccco1 (stereo not drawn) | 24 | nt | 0 | -3 | 4
CCNc1c([N+](=O)[O-])ncn1C | 1 | nt | -8 | 32* | 25
O=C(CCNS(=O)(=O)c1ccc(Br)cc1)NCCc1ccc(Cl)cc1 | -10 | 4 | -2 | 27* | 7
CCN(CC)c1cc2c(c3c1ccn3C)C1CCC2O1 (stereo not drawn) | nt | 1 | 1 | 8 | 5
O=C(Nc1ccc2nc(-c3ccccc3)[nH]c2c1)c1cccs1 | -9 | -10 | 2 | 2 | 39*
CCCS(=O)(=O)N1CCC(C(=O)NC2CCCC(C)C2C)CC1 (stereo not drawn) | 3 | nt | 4 | 26* | 4
C=CCc1cccc(/C=N/NC(=O)CNc2ccccc2)c1O | -2 | nt | 1 | 1 | 19

Assay outcomes deposited in PubChem by several laboratories.
